# In article doi:10.1101/2024.03.05.583629:
# Biological target: pT7_6His-AlfaTag-ZIF268 (human, UniProt P18146 335-423)
# Assay: PADIT-seq
# Conditions: dsDNA, one strand shown
row,Sequence,binding signal [log2FC]
1,CTCGAGGATATCAAGATCTGGCCTCGGCCGCATGCGCGGAACCTCTAGCTAGCCGACTCACTATAGGGATAATCGCCCTGAGCAAAGACC,0.0876 ± 0.0884
2,CTCGAGGATATCAAGATCTGGCCTCGGCGCGAGCGCGGGAACCTCTAGCTAGCCGACTCACTATAGGGATAATCGCCCTGAGCAAAGACC,0.0892 ± 0.102
3,CTCGAGGATATCAAGATCTGGCCTCGGCCGCCCTCGCGGAACCTCTAGCTAGCCGACTCACTATAGGGATAATCGCCCTGAGCAAAGACC,0.0695 ± 0.102
4,CTCGAGGATATCAAGATCTGGCCTCGGCGCGTGGCGCGGAACCTCTAGCTAGCCGACTCACTATAGGGATAATCGCCCTGAGCAAAGACC,0.0413 ± 0.108
5,CTCGAGGATATCAAGATCTGGCCTCGGCCGCCCAGACGGAACCTCTAGCTAGCCGACTCACTATAGGGATAATCGCCCTGAGCAAAGACC,0.0722 ± 0.0958
6,CTCGAGGATATCAAGATCTGGCCTCGGCGCGTGGGAGGGAACCTCTAGCTAGCCGACTCACTATAGGGATAATCGCCCTGAGCAAAGACC,3.65 ± 0.0848
7,CTCGAGGATATCAAGATCTGGCCTCGGCGCGTGGCTAGGAACCTCTAGCTAGCCGACTCACTATAGGGATAATCGCCCTGAGCAAAGACC,0.021 ± 0.107
8,CTCGAGGATATCAAGATCTGGCCTCGGCGGATGGGCGGGAACCTCTAGCTAGCCGACTCACTATAGGGATAATCGCCCTGAGCAAAGACC,0.0532 ± 0.0937
9,CTCGAGGATATCAAGATCTGGCCTCGGCCACCCACGCGGAACCTCTAGCTAGCCGACTCACTATAGGGATAATCGCCCTGAGCAAAGACC,2.1 ± 0.135
10,CTCGAGGATATCAAGATCTGGCCTCGGCGCGTGGGTGGGAACCTCTAGCTAGCCGACTCACTATAGGGATAATCGCCCTGAGCAAAGACC,4.08 ± 0.0892
